Where “and” joins values, the source holds several entries; their conditions need not be identical. Equal values may be shown once. In all, about 290,000 compounds went through this assay and about 140 (0.048%) were called active. This is one part of a sample in which actives are shown more often than they occur.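 The calls were made as follows: active = activation above 40% with more than 50 cells counted in the well; inconclusive = wells holding fewer than 50 cells, flagged as toxic or sparse; inactive = the rest.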
Experiments:
[1] = GPR55 agonists via beta-arrestin recruitment, primary screen, imaging, U2OS cells, beta-arrestin-GFP redistribution (AID 1961); conditions: measured here: cytotoxicity, cells analyzed, at 10 µM;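 also: U2OS osteosarcoma cells stably expressing GPR55 and beta-arrestin-GFP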;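 as to activation: plate controls were DMSO negative control for no effect and LPI positive control for full effect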
[2] = target: G-protein coupled receptor 55 (Homo sapiens) (UniProt Q9Y2T6); assay: as above; conditions: at 10 µM, stronger effect = higher value
Sequence of G-protein coupled receptor 55 (Homo sapiens) (Q9Y2T6 whole entry, looked up): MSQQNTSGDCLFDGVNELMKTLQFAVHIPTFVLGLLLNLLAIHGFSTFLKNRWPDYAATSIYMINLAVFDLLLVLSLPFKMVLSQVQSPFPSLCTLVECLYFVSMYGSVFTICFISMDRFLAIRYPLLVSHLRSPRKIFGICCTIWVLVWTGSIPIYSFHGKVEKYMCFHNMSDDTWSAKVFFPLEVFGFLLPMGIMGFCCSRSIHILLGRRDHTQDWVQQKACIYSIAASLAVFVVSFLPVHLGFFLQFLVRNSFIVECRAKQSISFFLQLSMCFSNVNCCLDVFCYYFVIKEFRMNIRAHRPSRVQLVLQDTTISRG

Q: For `Cc1cccc2cc3c(N)c(C(=O)N4CCCc5ccccc54)sc3nc12`, which cell count [1] is on record?
A: 244 cells

Q: And the activation [2]?
A: 0.1% (inactive)

Q: What does the source list for `O=C(CSc1nnc(-c2ccc(F)cc2)o1)NC1CCCC1`?
A: cell count [1]: 360 cells; activation [2]: -0.1% (inactive)

Q: With `CCOc1ccc2nc(SCC(=O)N3c4ccccc4Sc4ccccc43)c(C#N)cc2c1` as the compound, how does the cell count [1] read?
A: 304 cells

Q: And the activation [2]?
A: 112% (active)

Q: Which results are given for `Cc1cccc(OCc2n(CC(=O)OC3CC(C)CCC3C(C)C)c3ccccc3[n+]2C)c1` (centres undefined)?
A: cell count [1]: 339 cells; activation [2]: 81.2% (active)

Q: Which cell count [1] does the source give for `CC(C)N1CCC(NC(=O)Nc2ccc3c(c2)OCO3)CC1` here?
A: 361 cells

Q: And the activation [2]?
A: 0.1% (inactive)

Q: With `COc1cccc(C(=O)Nc2cnn(C(C)C)c2)c1` as the compound, how does the cell count [1] read?
A: 253 cells

Q: What about the activation [2] of the same compound?
A: -0.2% (inactive)

Q: With `CS(=O)(=O)N(CC(=O)NCCc1ccccc1)C1CCCCC1` as the compound, how does the cell count [1] read?
A: 388 cells

Q: And the activation [2]?
A: -0.1% (inactive)

Q: Which results are given for `O=C(OCc1cc(=O)n2c(n1)sc1ccccc12)c1ccc2c(=O)n3c(nc2c1)CCC3`?
A: cell count [1]: 323 cells; activation [2]: -0.1% (inactive)

Q: For `CC1CCC(C(C)C)C(OC(=O)Cn2c(-c3ccccc3)[n+](C)c3ccccc32)C1` (centres undefined), which cell count [1] is on record?
A: 252 cells and 322 cells

Q: And the activation [2]?
A: -0.3% (inactive)

Q: Which cell count [1] does the source give for `COc1ccc(-c2cc(C(F)(F)F)nc(SCC(=O)Nc3ccc4c(c3)OCO4)n2)cc1` here?
A: 399 cells

Q: And the activation [2]?
A: -0.2% (inactive)

Q: For `Cc1ccc(S(=O)(=O)NC2=C(N3CCN(c4ccccc4F)CC3)C(=O)c3ccccc3C2=O)cc1`, which cell count [1] is on record?
A: 421 cells

Q: And the activation [2]?
A: -0.1% (inactive)

Q: Which cell count [1] does the source give for `Cc1cc(C(F)(F)F)nc(SCCN2CCCCC2)c1C#N` here?
A: 404 cells

Q: And the activation [2]?
A: -0.2% (inactive)

Q: For `CC1CCC(C(C)C)C(OC(=O)Cn2c(-c3ccc(Br)cc3)[n+](C)c3ccccc32)C1` (centres undefined), which cell count [1] is on record?
A: 411 cells and 208 cells

Q: And the activation [2]?
A: 103% (active) and 106% (active)

Q: For `CCOCCCNc1nc2c(C)cccn2c(=O)c1/C=C1\SC(=S)N(CC(C)C)C1=O`, which cell count [1] is on record?
A: 348 cells

Q: What about the activation [2] of the same compound?
A: 1% (inactive)

Q: For `COc1cc2c3nnc(-c4ccccc4)c-3cn(Cc3ccc(F)cc3)c2cc1OC`, which cell count [1] is on record?
A: 393 cells

Q: What about the activation [2] of the same compound?
A: 1.3% (inactive)

Q: With `CCOc1ccccc1CNC(=O)CCc1cn(CC)c2ccccc12` as the compound, how does the cell count [1] read?
A: 381 cells

Q: What about the activation [2] of the same compound?
A: 0.3% (inactive)

Q: With `CCOc1cccc(-c2nnc3n2N=C(c2cc(OC)ccc2OC)CS3)c1` as the compound, how does the cell count [1] read?
A: 276 cells

Q: What about the activation [2] of the same compound?
A: 100% (active)

Q: What does the source list for `COc1ccc(OC)c(C2=Nn3c(nnc3-c3cccc(OC(C)C)c3)SC2)c1`?
A: cell count [1]: 301 cells; activation [2]: -0.2% (inactive)

Q: For `COc1cccc(-n2c(SCC(=O)Nc3cc(C)on3)nc3ccccc3c2=O)c1`, which cell count [1] is on record?
A: 336 cells

Q: And the activation [2]?
A: 0.5% (inactive)

Q: Which results are given for `Cc1cccc(NS(=O)(=O)c2cc([N+](=O)[O-])ccc2C)n1`?
A: cell count [1]: 419 cells; activation [2]: -0.1% (inactive)

Q: Which results are given for `COc1ccc(Nc2nc(Cl)c(C=O)s2)cc1`?
A: cell count [1]: 273 cells; activation [2]: 0.2% (inactive)

Q: Which cell count [1] does the source give for `O=C(C1CCCN(S(=O)(=O)c2cccc3nsnc23)C1)N1CCCCCC1` (centres undefined) here?
A: 250 cells

Q: And the activation [2]?
A: 0.1% (inactive)

Q: Which cell count [1] does the source give for `S=C(NCCc1ccccc1)N1CCN(C2CCCCC2)CC1` here?
A: 462 cells

Q: What about the activation [2] of the same compound?
A: -0.1% (inactive)

Q: For `COc1ccc(C(=O)NCC(=O)N/N=C/c2cccnc2)cc1OC`, which cell count [1] is on record?
A: 322 cells

Q: And the activation [2]?
A: -0.2% (inactive)

Q: Which cell count [1] does the source give for `CCCCCCCCCCOC(=O)Cn1c(COc2ccccc2OC)[n+](C)c2ccccc21` here?
A: 361 cells

Q: What about the activation [2] of the same compound?
A: 32.1% (inactive)

Q: Which cell count [1] does the source give for `Cc1oc2c(C)c(O)ccc2c(=O)c1N1C(=O)c2ccccc2C1=O` here?
A: 286 cells

Q: What about the activation [2] of the same compound?
A: 0.2% (inactive)

Q: With `Cc1ccc(C(=O)N2CCN(c3ccccn3)CC2)cc1C` as the compound, how does the cell count [1] read?
A: 396 cells

Q: And the activation [2]?
A: -0.1% (inactive)

Q: For `COc1ccccc1NS(=O)(=O)c1cc([N+](=O)[O-])ccc1N/N=C/c1sc(N2CCOCC2)nc1-c1ccccc1`, which cell count [1] is on record?
A: 331 cells

Q: And the activation [2]?
A: 48.8% (active)

Q: For `O=S(=O)(c1cccc(-c2nn3c(-c4ccncc4)nnc3s2)c1)N1CCOCC1`, which cell count [1] is on record?
A: 342 cells

Q: And the activation [2]?
A: -0.2% (inactive)

Q: Which results are given for `O=[N+]([O-])c1ccc(/C=C/C2=NN(c3ccccc3)C(c3ccco3)C2)cc1` (centres undefined)?
A: cell count [1]: 311 cells; activation [2]: 120% (active)

Q: For `O=C(CNC(=O)c1ccc(N2C(=O)c3ccccc3C2=O)cc1)OCC(=O)c1cccc2ccccc12`, which cell count [1] is on record?
A: 341 cells

Q: What about the activation [2] of the same compound?
A: 0% (inactive)

Q: With `Cc1ccccc1NC(=O)NC1CCCCC1C` (centres undefined) as the compound, how does the cell count [1] read?
A: 353 cells

Q: And the activation [2]?
A: 0.4% (inactive)

Q: Which cell count [1] does the source give for `Cc1cccc2nc(COc3ccc(Cl)c4cccnc34)cn12` here?
A: 263 cells

Q: And the activation [2]?
A: 80.9% (active)

Q: For `O=[N+]([O-])c1ccc(N/N=C/c2sc(N3CCOCC3)nc2-c2ccccc2)c(S(=O)(=O)Nc2ccc(Cl)cc2)c1`, which cell count [1] is on record?
A: 392 cells

Q: And the activation [2]?
A: 18% (inactive)

Q: For `CCOC(=O)CS(=O)(=O)c1nc(-c2ccc(F)cc2)cc(C(F)(F)F)n1`, which cell count [1] is on record?
A: 353 cells

Q: And the activation [2]?
A: 16.3% (inactive)

Q: Which cell count [1] does the source give for `CC(C)Cn1c(N)c(C(=O)COC(=O)c2cc(-c3ccco3)nc3ccccc23)c(=O)n(C)c1=O` here?
A: 285 cells

Q: What about the activation [2] of the same compound?
A: -0.1% (inactive)

Q: Which results are given for `CC(C)(C)NC(=O)COC(=O)c1cc(Br)ccc1Cl`?
A: cell count [1]: 284 cells; activation [2]: -0.3% (inactive)

Q: Which cell count [1] does the source give for `Cn1c(=O)c(C(=O)COC(=O)c2cc(-c3ccco3)nc3ccccc23)c(N)n(CC2CC2)c1=O` here?
A: 375 cells

Q: And the activation [2]?
A: 59.6% (active)

Q: What does the source list for `Cc1ccccc1OCc1n(CC(=O)OC2CC(C)CCC2C(C)C)c2ccccc2[n+]1C` (centres undefined)?
A: cell count [1]: 276 cells and 236 cells; activation [2]: 68% (active)

Q: Which cell count [1] does the source give for `COc1cccc(C2/C(=C(\O)c3ccc4c(c3)OCCO4)C(=O)C(=O)N2CC2CCCO2)c1` (centres undefined) here?
A: 382 cells

Q: And the activation [2]?
A: 0.2% (inactive)

Q: With `COc1ccc(Cl)cc1NC(=O)CSc1nnc(COc2ccccc2)n1C` as the compound, how does the cell count [1] read?
A: 350 cells

Q: And the activation [2]?
A: 0.2% (inactive)

Q: For `O=[N+]([O-])c1ccc(N/N=C/c2sc(N3CCOCC3)nc2-c2ccccc2)c(S(=O)(=O)Nc2ccccc2Cl)c1`, which cell count [1] is on record?
A: 413 cells

Q: And the activation [2]?
A: 22.5% (inactive)

From PubChem BioAssay AID1961 (Sanford-Burnham Center for Chemical Genomics, 2009)
